Source: PubChem BioAssay (NCATS)
Inconclusive results are not listed. Unless noted, calls follow the shape of the dose curve; as a rule, active = well fitted curve in either direction with a large enough effect (not every such curve was filed as active); inconclusive = small, poorly fitted or top-dose-only effect, or another doubt; inactive = flat fitted curve, though single readings scatter.

Assays:
[1] = AP1 Signaling Pathway (AID 357); details: ME-180 AP-1-bla reporter, EGF-induced, beta-lactamase ratio, 5 h; at 17.2 µM (top of the series) unless noted;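 also: ME-180 reporter cells stimulated with EGF at its EC50 level; % is scaled to controls: 0 for no effect and ±100 for the full control effect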
Method in brief: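 Modulation of EGF-driven AP-1 transcription was assessed with a beta-lactamase reporter in ME-180 cells. Compound and EC50 EGF were co-incubated 5 hours at 37 °C before 2.5-hour CCF4 loading at room temperature and dual-emission reading.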

[2] = NFAT Signaling Pathway (AID 444); details: Jurkat NFAT-bla M1, carbachol, beta-lactamase ratio, 5 h; at 17.2 µM (top of the series) unless noted;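 also: carbachol stimulus at about its EC50 of 1 µM final; % is scaled to controls: 0 for no effect and ±100 for the full control effect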
Method in brief: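 Jurkat cells carrying an NFAT-driven β-lactamase reporter and co-transfected muscarinic M1 receptor were treated with compound plus carbachol (1 uM final, an EC50 level) for 5 h at 37 °C. CCF4 loading followed for 1 h at RT; 460/530 nm ratio gave %activity.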

[3] = Stat Signaling Pathway (AID 446); details: ME-180 (cervical carcinoma) SIE beta-lactamase reporter, IL-6 stimulated, 5 h; at 17.2 µM (top of the series) unless noted;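 also: ME-180 cervical cancer cells given 40 pM IL-6 alongside compound; SIE-controlled beta-lactamase reporter measured as 460/530 nm FRET emission ratio; % is scaled to controls: 0 for no effect and ±100 for the full control effect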
Method in brief: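 Emission at 460 and 530 nm (excitation 405 nm) reports SIE-controlled beta-lactamase in ME-180 cells. Cells received compound with 40 pM IL-6 for 5 hrs at 37 C; data scaled between 300 pM IL-6 and 125 nM JAK-inhibitor controls.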

[4] = target: Glucocorticoid receptor (Homo sapiens) (UniProt P04150); experiment: GR-GFP Redistribution (AID 450;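 active = compounds whose dose series gives a full or clear partial fitted curve of increased nuclear translocation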; also: potency is read from the fitted curve at half-maximal effect)
Sequence of Glucocorticoid receptor (Homo sapiens) (P04150 whole entry, looked up): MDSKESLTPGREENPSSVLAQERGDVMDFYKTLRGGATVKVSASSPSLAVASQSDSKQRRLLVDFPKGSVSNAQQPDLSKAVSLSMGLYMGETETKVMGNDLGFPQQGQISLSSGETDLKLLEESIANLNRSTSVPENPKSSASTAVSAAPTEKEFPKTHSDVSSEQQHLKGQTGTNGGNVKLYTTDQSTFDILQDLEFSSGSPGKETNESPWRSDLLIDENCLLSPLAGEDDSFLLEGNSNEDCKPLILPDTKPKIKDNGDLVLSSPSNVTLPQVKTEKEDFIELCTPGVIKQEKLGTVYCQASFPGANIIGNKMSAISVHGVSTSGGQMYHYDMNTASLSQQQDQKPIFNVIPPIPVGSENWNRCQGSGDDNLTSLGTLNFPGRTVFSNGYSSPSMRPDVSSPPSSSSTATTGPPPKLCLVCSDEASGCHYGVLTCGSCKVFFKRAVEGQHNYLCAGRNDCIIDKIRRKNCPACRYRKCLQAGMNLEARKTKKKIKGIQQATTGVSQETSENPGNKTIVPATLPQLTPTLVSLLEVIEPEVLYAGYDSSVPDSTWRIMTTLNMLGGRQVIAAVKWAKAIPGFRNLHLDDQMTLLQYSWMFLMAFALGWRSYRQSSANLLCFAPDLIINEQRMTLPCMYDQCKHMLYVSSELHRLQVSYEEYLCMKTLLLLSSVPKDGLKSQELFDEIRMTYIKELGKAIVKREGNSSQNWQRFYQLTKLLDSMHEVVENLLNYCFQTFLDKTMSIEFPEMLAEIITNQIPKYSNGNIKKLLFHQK

CCCc1nnc(NC(=O)c2c(O)c3c([nH]c2=O)CCCC3)s1
inactive: activity change, negative = inhibition [1] -4.44% | activity change, negative = inhibition [2] -18.4% | activity, negative = inhibition [3] 12.4% | Potency [4] > 20.6 µM

C=CCNc1nc(-c2cccc(OC)c2O)nc2ccccc12
inactive: activity change, negative = inhibition [1] 20.2% | activity change, negative = inhibition [2] 4.81% | activity, negative = inhibition [3] -11.9% | Potency [4] > 20.6 µM

C=CCn1c(SCC(=O)c2ccccc2)nnc1-c1ccc2c(c1)OCO2
inactive: activity change, negative = inhibition [1] -7.81% | activity change, negative = inhibition [2] 16.5% | activity, negative = inhibition [3] -9.25% | Potency [4] > 20.6 µM

COc1ccc(CSc2nnc(C)n2N)cc1Br
inactive: activity change, negative = inhibition [1] -1.02% | activity change, negative = inhibition [2] -3.73% | activity, negative = inhibition [3] 8.37% | Potency [4] > 20.6 µM

O=C(CN1C2=NCCN2c2ccccc21)N1CCOCC1
inactive: activity change, negative = inhibition [1] 5.86% | activity change, negative = inhibition [2] -2.85% | activity, negative = inhibition [3] 8.05% | Potency [4] > 20.6 µM

COCCOC(=O)C1=C(C)NC(SCC(=O)NC(C)(C)C)=C(C#N)C1c1ccco1 (stereo not given)
inactive: activity change, negative = inhibition [1] -20.5% | activity change, negative = inhibition [2] 12.6% | activity, negative = inhibition [3] -8.48% | Potency [4] > 20.6 µM

NC(=O)CSc1c[nH]c2ccccc12
inactive: activity change, negative = inhibition [1] 2.78% | activity change, negative = inhibition [2] 0.963% | activity, negative = inhibition [3] -0.854% | Potency [4] > 20.6 µM

Clc1ccc(-c2cn3c(n2)CCC3)cc1
inactive: activity change, negative = inhibition [1] 4.83% | activity change, negative = inhibition [2] -26.9% | activity, negative = inhibition [3] 7.31% | Potency [4] > 20.6 µM

CC(=O)C1=C(O)C(=O)N(c2ccc(S(N)(=O)=O)cc2)C1c1ccccc1F (stereo not given)
inactive: activity change, negative = inhibition [1] -4.17% | activity change, negative = inhibition [2] 5.76% | activity, negative = inhibition [3] -0.593% | Potency [4] > 20.6 µM

CCOC(=O)c1ccc(CC2S/C(=C(\C#N)C(C)=O)NC2=O)cc1 (stereo not given)
inactive: activity change, negative = inhibition [1] -24.1% | activity change, negative = inhibition [2] 13.3% | activity, negative = inhibition [3] -21.4% | Potency [4] > 20.6 µM

CCc1[nH]c(=O)c(C#N)c2c1CCCC2
inactive: activity change, negative = inhibition [1] 3.3% | activity change, negative = inhibition [2] -7.46% | activity, negative = inhibition [3] 4.68% | Potency [4] > 20.6 µM

COC(=O)CSc1nnc2n(-c3ccc(OC)cc3)c(=O)c3c4c(sc3n12)CCCCC4
inactive: activity change, negative = inhibition [1] -16% | activity change, negative = inhibition [2] -18.9% | activity, negative = inhibition [3] 5.65% | Potency [4] > 20.6 µM

Cc1cc(C)n(CC2CC(=O)N(c3ccc(C)c(Cl)c3)C2=O)n1 (stereo not given)
inactive: activity change, negative = inhibition [1] -6.66% | activity change, negative = inhibition [2] 13.9% | activity, negative = inhibition [3] -4.28% | Potency [4] > 20.6 µM

CC1CN(C2CCN(S(=O)(=O)c3ccc4ccccc4c3)CC2)CC(C)O1 (stereo not given)
inactive: activity change, negative = inhibition [1] -3.99% | activity change, negative = inhibition [2] -12.1% | activity, negative = inhibition [3] -8.2% | Potency [4] > 20.6 µM

Cc1nn2c(-c3ccc(Cl)cc3)nnc2s1
inactive: activity change, negative = inhibition [1] -4.06% | activity change, negative = inhibition [2] -5.76% | activity, negative = inhibition [3] 14.5% | Potency [4] > 20.6 µM

CN1CCc2c(C#N)c(N3CCCCC3)nc(N3CCOCC3)c2C1
inactive: activity change, negative = inhibition [1] 1.28% | activity change, negative = inhibition [2] 20.7% | activity, negative = inhibition [3] 10.9% | Potency [4] > 20.6 µM

CC(=O)O[C@@]12CO[C@@H]1C[C@H](O)[C@@]1(C)C(=O)[C@H](O)C3=C(C)[C@@H](OC(=O)[C@H](O)[C@@H](NC(=O)OC(C)(C)C)c4ccccc4)C[C@](O)([C@@H](OC(=O)c4ccccc4)[C@H]21)C3(C)C
inactive: activity change, negative = inhibition [1] -3.46% | activity change, negative = inhibition [2] 29.1% | activity, negative = inhibition [3] -5.76% | Potency [4] > 20.6 µM

CCCCNC(=O)c1cc2n(n1)C(C(F)(F)F)CC(c1ccccc1)N2 (stereo not given)
inactive: activity change, negative = inhibition [1] -14.9% | activity change, negative = inhibition [2] 11.1% | activity, negative = inhibition [3] -0.224% | Potency [4] > 20.6 µM

C=CC(O)Cc1c(C)n[nH]c1C (stereo not given)
inactive: activity change, negative = inhibition [1] 18.3% | activity change, negative = inhibition [2] 4.36% | activity, negative = inhibition [3] 7.01% | Potency [4] > 20.6 µM

Nc1ccc2cn[nH]c2c1
inactive: activity change, negative = inhibition [1] 4.71% | activity change, negative = inhibition [2] 2.08% | activity, negative = inhibition [3] 6.7% | Potency [4] > 20.6 µM

CC(=O)NCCCCCCNC(C)=O
inactive: activity change, negative = inhibition [1] 10.3% | activity change, negative = inhibition [2] -0.404% | activity, negative = inhibition [3] 2.41% | Potency [4] > 20.6 µM

Cc1cc(C)nc(NC(=O)c2ccc(OC(C)C)cc2)n1
inactive: activity change, negative = inhibition [1] -5.46% | activity change, negative = inhibition [2] -4.53% | activity, negative = inhibition [3] -7.33% | Potency [4] > 20.6 µM

COc1cc(S(=O)(=O)N2CCN(c3ccc(F)cc3)CC2)ccc1Cl
inactive: activity change, negative = inhibition [1] 5.09% | activity change, negative = inhibition [2] -11.7% | activity, negative = inhibition [3] -12.1% | Potency [4] > 20.6 µM

COc1ccc(C2C(C#N)=C(N)Oc3cc(C)n(CCN4CCOCC4)c(=O)c32)cc1OC (stereo not given)
inactive: activity change, negative = inhibition [1] 0.457% | activity change, negative = inhibition [2] 24.9% | activity, negative = inhibition [3] 6.24% | Potency [4] > 20.6 µM

Cc1ccc(C2/C(=C(\O)c3cnn(-c4ccccc4)c3C)C(=O)C(=O)N2CCN(C)C)o1 (stereo not given)
inactive: activity change, negative = inhibition [1] -6.2% | activity change, negative = inhibition [2] -12.1% | activity, negative = inhibition [3] 4.22% | Potency [4] > 20.6 µM
